# From PubChem BioAssay
# FBPA coupling cs: coupling enzyme interference in Giardia aldolase counter-screen; coupling enzyme system counterscreen, AmpLite Red fluorescence; activity change, negative = inhibition, % at 58.2 µM, hits read low; hit rate 0.67% among 290,000; AID 2472; in the data active = activity change below about -30%
#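 Final compound at 57.5 uM, incubated 10 min at RT with coupling enzyme reagent (glyceraldehyde-3-phosphate), then 20 min with substrate and AmpLite Red detection. Fluorescence read at 525/598 nm; tests interference with the coupling assay, not aldolase inhibition.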
# RORg inh: ROR gamma (mouse) transcription inhibition. P51450. Drosophila S2 Gal4-RORgamma UAS-luciferase reporter, 20 h. Potency, µM (doses to about 53.6 µM), actives largely listed as inhibitors. hit rate 5.4% among 310,000; note: nearly all actives have a fitted effect of over 60% in size
#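 A Gal4/UAS one-hybrid system in insect cells: metallothionein-promoter Gal4–ROR gamma fusion plus Photinus luciferase reporter. Copper sulfate 700 uM final, 20 hr ambient incubation, luminescent detection after 10 min with reagent.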
# TrxR1 substrate: rat thioredoxin reductase 1 substrate activity. purified TrxR1 substrate turnover, NADPH consumption readout. hit rate 0.01% among 390,000. O89049. Potency, µM (series often up to 114 µM); note: nearly all actives have a fitted effect of over 50% in size
#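 Rat TrxR1, dispensed at 90 nM, was prereduced with 400 uM NADPH (final) for 5 min at ~22 deg C, then incubated with compound 15 min before 400 uM selenite. A first-read NADPH fluorescence drop versus no-compound background flagged substrates.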
# Gal4-VP16 FLuc: counter-screen for ROR gamma inhibitors: Gal4-VP16 reporter; Drosophila S2 Gal4-VP16 UAS-luciferase, luminescence, 20 h; Potency, µM (series often up to 53.6 µM), actives largely listed as inhibitors; hit rate 3.5% among 310,000;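 note: Gal4-VP16 expression switched on by copper sulfate through the metallothionein promoter; nearly all actives have a fitted effect of over 50% in size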
# GALK inhibitor: blocks human galactokinase activity. P51570. Purified GALK, Kinase-Glo residual ATP luminescence. Potency, µM (series often up to 57.5 µM), most hits filed as inhibitors. hit rate 0.007% among 270,000. AID 1868
# Target sequence (P51570 whole entry, looked up): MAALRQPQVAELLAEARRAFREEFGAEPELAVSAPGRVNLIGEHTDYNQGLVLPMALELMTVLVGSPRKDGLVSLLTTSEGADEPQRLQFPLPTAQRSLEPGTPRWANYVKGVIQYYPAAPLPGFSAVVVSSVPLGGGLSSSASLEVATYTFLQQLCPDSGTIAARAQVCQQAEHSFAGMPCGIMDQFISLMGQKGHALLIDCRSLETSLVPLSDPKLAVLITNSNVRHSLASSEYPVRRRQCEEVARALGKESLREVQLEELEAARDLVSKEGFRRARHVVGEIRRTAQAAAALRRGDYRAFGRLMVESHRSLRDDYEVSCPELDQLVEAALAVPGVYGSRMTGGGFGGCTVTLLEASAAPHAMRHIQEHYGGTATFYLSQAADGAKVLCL
#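 Compounds were pin-transferred into ATP buffer (35 uM final), then GALK plus galactose (5 nM, 100 uM final) was added. After 1 h at room temperature, Kinase-Glo Plus was added and luminescence read after 10 min.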
# rTrxR1 inhibitor: inhibitors of rat thioredoxin reductase 1; hit rate 1% among 390,000; recombinant rTrxR1, NADPH fluorescence consumption, selenite substrate; AID 588453; Potency, µM (top dose mostly 114 µM), usual class: inhibitors; note: nearly all actives have a fitted effect of over 65% in size
#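 Rat TrxR1 (90 nM in the dispensed reagent) was pre-reduced with 400 uM NADPH for 5 min at room temperature, then incubated with compound for 15 min. After 400 uM selenite was added, NADPH fluorescence (Ex 340/Em 450 nm) was followed for 8 min.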
# A number is an active result; – = inactive; ? = inconclusive; · = not tested or not shown. This is a sample that favours compounds with a hit; in the whole collection about 5.9% have one here. Unless noted, calls come from the whole dose curve; as a rule, active = well fitted curve in the direction sought with a large enough effect; inconclusive = small, poorly fitted or top-dose-only effect, or another doubt; inactive = no such curve, though single readings can be large; an effect the other way counts as inactive or inconclusive.
SMILES,FBPA coupling cs,RORg inh,TrxR1 substrate,Gal4-VP16 FLuc,GALK inhibitor,rTrxR1 inhibitor
S=C(NCc1ccccc1)NCc1ccccc1,–,?,–,–,–,–
O=C(N/N=C/C=C\c1ccccc1[N+](=O)[O-])c1ccncc1,–,10µM,–,?,–,–
Cc1cccc(/C=N/NC(=O)c2cc(C3CC3)nc3ccccc23)n1,·,?,–,?,–,–
Cc1cc(C)cc(C(=O)Nc2c3c(nn2-c2ccccc2C)CS(=O)(=O)C3)c1,·,·,–,·,·,–
CC(C)CNC(=S)NC(=O)c1ccc([N+](=O)[O-])cc1,–,4.5µM,–,14µM,–,–
CCN1CCN(Cc2ccc(C(=O)Nc3ccc(C)c(NCc4cnc(NC(=O)OC)cn4)c3)cc2C(F)(F)F)CC1,–,–,–,–,·,–
CCNC(=S)N1CCC(Cc2ccccc2)CC1,·,–,–,–,–,–
Cc1cc(C)cc(NC(=S)NCC2CCCO2)c1 (stereo not given),–,11.2µM,–,35.5µM,–,–
Cc1cc(Br)c(OCC(=O)NN)c2c1CCC2,–,–,–,–,–,–
CCc1cccc(C)c1NC(=S)NCc1ccc2[nH]c(C)cc2c1,–,4µM,–,10µM,·,–
Cc1ccc(NC(=S)Nc2ccc3cn[nH]c3c2)cc1,–,?,–,?,–,–
O=C(CN1CCCc2ccccc21)N/N=C/c1ccc(O)cc1O,–,?,–,22µM,–,–
O=C(NNS(=O)(=O)c1ccc(Cl)cc1)NC1CCCCC1,–,–,–,–,–,–
Cc1nn(-c2ccccc2)c(N2CCCC2)c1/C=N/NC(=O)c1cc(-c2ccccc2)nc2ccccc12,–,–,–,–,–,–
CN(C)c1ccc(NC(=O)CSCc2nc3c(nnn3Cc3ccc(F)cc3)c(=O)[nH]2)cc1,-36,–,–,–,–,–
COc1ccc(C(=O)NC(=S)Nc2ccc(CN3CCOCC3)cc2)cc1OC,–,?,–,–,–,?
FC(F)(F)c1cccc(Nc2cc(-c3ccccc3)nc3ncnn23)c1,–,2µM,–,–,–,–
CC(C)OC(=O)CSc1nc2ccccc2s1,–,–,–,–,–,–
C=CCn1c(O)c(N=NC(=O)CNC(=O)c2cccs2)c2ccccc21,–,–,–,–,–,–
COc1ccc(NC(=O)CSC2CC(=O)N(c3ccc4c(c3)OCCO4)C2=O)cc1 (stereo not given),–,?,–,5µM,–,–
NC(=O)N/N=C/c1ccc(-c2ccc(S(=O)(=O)Nc3ncccn3)cc2)o1,·,·,–,·,·,–
Cc1ccccc1OCC(=O)Nc1ccc(Cc2ccncc2)cc1,–,?,–,10µM,–,–
CC1=CC(C)(C)NC(=S)N1c1ccc(C)cc1C,–,1.4µM,–,2.8µM,–,–
COc1ccc(NCC(=O)N/N=C/C=C\c2ccccc2)cc1,–,11µM,–,13µM,–,–
CCOc1ccc(-c2nnc(NC3=NCCCCC3)o2)cc1,–,–,–,–,–,–
SMILES,FBPA coupling cs,RORg inh,TrxR1 substrate,Gal4-VP16 FLuc,GALK inhibitor,rTrxR1 inhibitor
Cc1ccc(N2C(=O)CC(Nc3ccc(Cl)c(S(=O)(=O)N(C)C)c3)C2=O)c(C)c1 (stereo not given),–,–,–,–,–,50.1µM
COc1c(O)ccc(/C=N\NC(=O)c2ccc3c(c2)OCO3)c1[N+](=O)[O-],–,10µM,–,?,–,–
Cc1onc(-c2c(Cl)cccc2Cl)c1C(N)=S,–,7.9µM,–,?,–,–
CN(C)c1ccc(/C=N/NC(=O)c2ccc3c(c2)OCO3)cc1,–,?,–,–,–,–
COC(=O)c1ccccc1-c1ccc(/C=N/Nc2nc(N3CCCC3)nc(N3CCCC3)n2)o1,–,?,–,?,–,–
CC1CCN(S(=O)(=O)c2ccc(NC(=S)NC(=O)c3ccc(Cl)cc3)cc2)CC1,–,2µM,–,4µM,–,–
COc1ccc(N=C2C(=Nc3ccc(OC)cc3)N(c3ccccc3)C(=S)N2C(=O)c2ccc(Cl)cc2)cc1,–,14µM,–,?,–,–
O=C(N/N=C/c1ccccc1)c1ccc2c(c1)OCO2,–,?,–,11µM,–,–
COc1ccc(C(=O)NC(=S)Nc2ccc(CN3CCOCC3)cc2)cc1Cl,·,13µM,–,?,–,–
CCCCC/C=C\C/C=C\C/C=C\C/C=C\CCCCCC(=O)NCCc1ccc(O)c(O)c1,–,–,·,–,·,·
COc1cccc2c1C(=O)c1c(O)c3c(c(O)c1C2=O)C[C@@](O)(C(=O)CO)C[C@@H]3O[C@H]1C[C@H](N)[C@@H](O)[C@H](C)O1,·,·,–,·,·,–
Cc1cccc(-c2n[nH]c(=S)n2/N=C/c2ccc(C)s2)c1,–,11µM,–,5.6µM,–,–
